Bioassay records deposited in PubChem by several laboratories.
Only a selection was taken, and hits are over-represented in it overall.
RmlC RmlD mix = RmlC/RmlD inhibition, mixture screen; RmlC/RmlD coupled enzyme inhibition, 384-well mixture HTS; inhibition, % at 5.5 µM; 0.39% of 110,000 active; AID 1532; in the data active = inhibition above about 30%, passing the limit was not always enough
RT RNaseH block = inhibitors of HIV-1 reverse transcriptase RNase H | P04585 | RT-RNase H RNA/DNA duplex cleavage, fluorescence | inhibition, % at 10 µM | 1.9% of 65,000 active | AID 565; in the data active = inhibition above about 50%
RmlCD fluor art = shows fluorescent artifact in RmlC/RmlD assay, dose-response counter-screen; shares compounds with RmlC RmlD mix; AID 1696; RmlC/RmlD assay fluorescence artifact counter-screen; 96% of 360 active; calls only; call rule not given here;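 note: compound alone with no enzyme and no substrates present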
Large screens that a line does not name were inactive (follow-up assays come after a bar, where shown).

Cc1c(C)c2cc(Cl)c(O)c(CN(C)C)c2oc1=O	RmlC RmlD mix 63.0 | RmlCD fluor art active
COc1ccc(CNC(=O)c2c(O)c3cccc4c3n(c2=O)CCC4)cc1	none
COc1ccc(NCc2cc3ccccc3[nH]c2=O)cc1	none
O=C(Nc1ccc2oc(-c3ccc4ccccc4c3)nc2c1)c1ccc2c(c1)OCCO2	RmlC RmlD mix 36.4 (no result: RT RNaseH block) | RmlCD fluor art active
Cc1nnc(SC2CC(=O)N(c3ccccc3)C2=O)s1 (stereo not drawn)	none (no result: RT RNaseH block)
Cc1c(O)c(CN2CCCCC2)cc2c3c(c(=O)oc12)CCC3	RmlC RmlD mix 91.2 | RmlCD fluor art active
COc1ccc(C#Cc2c(-c3ccc(OC)cc3)oc3ccc(-c4ccc(OC)cc4)cc23)cc1	RmlC RmlD mix active (no result: RT RNaseH block) | RmlCD fluor art active
c1csc(-c2nc3nc4ccccc4nc3n2Cc2ccc3c(c2)OCO3)c1	none
CCOC(=O)CSc1nc2c(c(=O)[nH]c(=O)n2C)n1CCc1ccccc1	none
CCCc1cc(=O)n2c([nH]c3ccccc32)c1C#N	RmlC RmlD mix 38.8 (no result: RT RNaseH block) | RmlCD fluor art active
O=C(Nc1sc2c(c1C(=O)NC1CC1)CCCCCC2)c1ccco1	RmlC RmlD mix active | RmlCD fluor art active
O=C(Nc1sc2c(c1C(=O)O)CCC2)c1ccco1	none (no result: RT RNaseH block)
CC(C)c1cc(-c2cc(C(=O)NCc3ccccc3)on2)nc(NCC2CC2)n1	none (no result: RT RNaseH block)
C=CCOc1ccc(C2OC34CCCCC3C(C#N)(C#N)C2(C#N)C(=N)O4)cc1 (stereo not drawn)	RmlC RmlD mix 60 (no result: RT RNaseH block) | RmlCD fluor art active
CCOC(=O)c1c(NC(=O)c2noc3c2CCCC3)sc2c1CCCC2	none (no result: RmlC RmlD mix)
CCOC(=O)c1c(C)[nH]c(C(=O)COC(=O)C2(C)CC2(Cl)Cl)c1C (stereo not drawn)	none (no result: RT RNaseH block)
CCn1c2ccccc2c2nnc(SCc3ccccc3)nc21	none
CCOC(=O)c1ccc(NC(=S)Nc2ccccc2N)cc1	none (no result: RT RNaseH block)
NC(=O)[C@H]1CC2(CC(c3cccc(NC(=O)[C@H]4CCC(=O)N4)c3)=NO2)CN1C(=O)c1cc([N+](=O)[O-])cc([N+](=O)[O-])c1 (stereo partly drawn)	none (no result: RT RNaseH block)
CC(=O)c1cc(-c2ccccc2)n(CC(=O)N2CCC(N3CCCCC3)CC2)c1C	none
CCOC(=O)CN1C(=O)N[C@@H](c2ccco2)C(C(C)=O)=C1C	none (no result: RT RNaseH block)
Cc1cc(C)nc(SC2=CS(=O)(=O)c3ccccc32)n1	none
Cc1ccc(S(=O)(=O)N2CCC(C(=O)NCc3ccncc3)CC2)cc1	none (no result: RT RNaseH block)
O=C1C2ON(c3ccc(Cl)cc3)C(c3ccco3)C2C(=O)N1c1ccccc1 (stereo not drawn)	none
COC(=O)Cc1c(C)c2ccc(OC(=O)c3ccccc3)cc2oc1=O	RmlC RmlD mix 63.9 (no result: RT RNaseH block) | RmlCD fluor art active
O=C(Nc1ccc2oc(-c3ccncc3)nc2c1)c1cccs1	none
CCOC(=O)c1ccc(NC(=O)c2nn(CC)cc2Br)cc1	none
CCOC(=O)c1c(NC(=O)Cn2nnc(-c3ccc(Cl)cc3)n2)sc(CC)c1C	none (no result: RT RNaseH block)
O=c1oc2c(CN3CCCCC3)c(O)ccc2c2c1CCCC2	RmlC RmlD mix 95.7 (no result: RT RNaseH block) | RmlCD fluor art active
Cc1ccccc1CN1C(=O)[C@H]2Cc3c([nH]c4ccccc34)C(C)(C)N2C1=O	none (no result: RT RNaseH block)
O=C(OCC(=O)N1CCN(C(=O)c2ccco2)CC1)c1cc(-c2ccco2)nc2ccccc12	RmlC RmlD mix 30 (no result: RT RNaseH block) | RmlCD fluor art active
C=CCSc1nc(C)cc(/C=C\c2ccccc2)c1C#N	none (no result: RT RNaseH block)
CCOC(=O)c1cn(Cc2ccccc2)c(C(=O)OC(C)(C)C)c1O	none (no result: RT RNaseH block)
CCCn1c(-c2cccs2)nc2nc3ccccc3nc21	RmlC RmlD mix 81.3 (no result: RT RNaseH block) | RmlCD fluor art active
CN(C(=O)c1cccnc1)c1nnc(-c2ccccn2)s1	RmlC RmlD mix 42 | RmlCD fluor art active
Cc1ccc(-c2nc3ccccc3n2C)o1	none (no result: RT RNaseH block)
COCCCNC(=O)c1ccc2nc3ccccc3c(=O)n2c1	RmlC RmlD mix 34.0 | RmlCD fluor art active
CC(=O)c1ccc(-c2nc3ccccc3n2C)o1	RmlC RmlD mix 151 | RmlCD fluor art active
CCC(c1nnnn1Cc1ccc(OC)cc1)N(CCCO)Cc1cc2cc3c(cc2[nH]c1=O)OCO3 (stereo not drawn)	none (no result: RT RNaseH block)
CC(C)CC1(C(=O)NCc2cc(F)cc(C(F)(F)F)c2)C=CCN1C(=O)c1ccccc1 (stereo not drawn)	none (no result: RT RNaseH block)
CCOC(=O)c1c(C)n(C)c2ccc(OC(=O)c3ccco3)cc12	none (no result: RT RNaseH block)
CC(=O)c1ccc(/C=C/c2nc3ccccc3n2C)o1	none (no result: RmlC RmlD mix, RT RNaseH block) | RmlCD fluor art active
Cc1ccc(C(=O)O)cc1N=Cc1cc(Br)cc(Br)c1O	none (no result: RmlC RmlD mix, RT RNaseH block) | RmlCD fluor art active
Cc1c(CC(=O)O)c(=O)oc2cc(OCc3nn[nH]n3)ccc12	none (no result: RT RNaseH block)
O=C(NCc1ccco1)c1csc2c1CCCCC2	none
O=C(c1ccc(F)cc1)n1ccc(-c2cnc(-c3ccccc3)s2)n1	RmlC RmlD mix 80 (no result: RT RNaseH block) | RmlCD fluor art active
COc1ccccc1NC(=O)c1cc2ccc(O)cc2o/c1=N\O	none
CCc1ccc(-c2cc(C(F)(F)F)n3nc(C(=O)Nc4cnn(Cc5ccccc5C)c4)cc3n2)s1	RmlC RmlD mix active (no result: RT RNaseH block) | RmlCD fluor art active
O=C(c1ccco1)N1CCN(C(=O)c2cc(-c3ccncc3)nc3ccc(Br)cc23)CC1	none
CCC(C)/C=C(C)/C=C/C1=CC2=C(Cl)C(=O)C(C)(OC(C)=O)C(=O)C2=CO1 (stereo not drawn)	RmlC RmlD mix 33 (no result: RT RNaseH block) | RmlCD fluor art active
Cc1ccc(C2(c3ccc(C)cc3)CC2C(=O)Nc2ccc([N+](=O)[O-])cc2O)cc1 (stereo not drawn)	none (no result: RT RNaseH block)
Cc1cc(C)n(C(=O)CNC(=O)COc2ccccc2)n1	none
CN(C)Cc1c(O)c(Cl)cc2c3c(c(=O)oc12)CCCC3	RmlC RmlD mix 139.5 (no result: RT RNaseH block) | RmlCD fluor art active
NC(Cc1c[nH]c2ccccc12)C(=O)Nc1ccccc1 (stereo not drawn)	none (no result: RT RNaseH block)
COc1ccc(-c2nn(-c3ccccc3)cc2/C=N/N2C(=O)CSC2=S)cc1	none (no result: RT RNaseH block)
C=CCn1c(NC(=O)c2ccccc2)c(C#N)c2nc3ccccc3nc21	none (no result: RmlC RmlD mix)
CC1(C)CC(=O)C2=C(C1)N(c1ccc(F)cc1)C(=O)CC2c1ccsc1 (stereo not drawn)	none (no result: RT RNaseH block)
COC(=O)CN1C(=O)C(O)(CC(=O)c2ccccc2)c2ccccc21 (stereo not drawn)	none (no result: RmlC RmlD mix)
C=CCOC(=O)C1=C(C)NC(SCC(=O)NC(=O)OCC)=C(C#N)C1c1cccnc1 (stereo not drawn)	RmlC RmlD mix 30.3 | RmlCD fluor art active
Cc1cccc(C(=O)N[C@@H]2c3ccccc3C[C@@H]2O)n1	none (no result: RT RNaseH block)
CCc1c(C)c2cc(Cl)c(O)c(CN(C)C)c2oc1=O	RmlC RmlD mix 82.5 | RmlCD fluor art active
COc1ccc(S(=O)(=O)N2CCOC2CNC(=O)C(=O)NCCc2c[nH]c3ccccc23)cc1C (stereo not drawn)	none (no result: RT RNaseH block)
O=C(Cn1c(=O)oc2cc(S(=O)(=O)N3CCCCCC3)ccc21)NC1CCCCCCC1	none
CCc1ccc(-c2cc(C(F)(F)F)n3nc(C(=O)Nc4c(C)nn(Cc5ccccc5C)c4C)cc3n2)s1	none (no result: RT RNaseH block)
Cc1ccccc1C(=O)Nc1nncs1	none (no result: RT RNaseH block)
CCOC(=O)CN1C(=O)N[C@@H](c2ccco2)C(C(=O)OC)=C1C	none (no result: RT RNaseH block)
Nn1c(SCC(=O)Nc2ccc3c(c2)OCO3)nnc1-c1ccncc1	none (no result: RmlC RmlD mix)
O=C(Nc1ccc2oc(=O)ccc2c1)c1cccnc1Cl	none (no result: RT RNaseH block)
CCCCC1=CC2=CC(=O)C(C)(OC(=O)c3ccc(Cl)nc3)C(=O)C2=CO1 (stereo not drawn)	none (no result: RT RNaseH block)
Cc1ccc2[nH]c(=O)c3cc(C(=O)N(CCCOC(C)C)Cc4ccco4)sc3c2c1	none (no result: RT RNaseH block)
N#Cc1c(Cc2cccc3ccccc23)nn(CCO)c1N	none (no result: RT RNaseH block)
Fc1ccc(Cn2ccc(-c3cnc(-c4ccccc4)s3)n2)cc1	none (no result: RT RNaseH block)
O=C(Nc1ccc(-c2nc3cc(NC(=O)c4cccs4)ccc3o2)cc1)c1cccs1	RmlC RmlD mix 92.8 (no result: RT RNaseH block) | RmlCD fluor art active
CC1(C)Cc2nc(NCCCO)c(C#N)cc2CO1	RmlC RmlD mix 44.2 | RmlCD fluor art active
